High-throughput results from PubChem BioAssay.
EP2 mod: EP2 receptor modulators, cAMP readout, primary screen, cell-based, HTRF cAMP, PGE2 stimulation. induction, % at 25 µM. AID 940, 2007. Prostaglandin E2 receptor EP2 subtype (Homo sapiens), P43116. actives 0.83% (n = 260,000). EP2-expressing cells, cAMP HTRF FRET, PGE2 co-stimulation;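 active = compounds whose cAMP rise, as percent of the full-agonist control response, exceeds 60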;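 note: rat C6 glioma line stably carrying human EP2 under a CMV promoter; the protocol text gives 20 µM as final concentration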
PGE2 EP2 inh: human EP2 receptor antagonists, primary screen, TR-FRET cAMP, C6 glioma cells; Prostaglandin E2 receptor EP2 subtype (Homo sapiens), P43116; actives 0.52% (n = 260,000); AID 1422, 2008; inhibition, % at 25 µM; C6 glioma cells expressing human EP2; cells stimulated with saturating PGE2;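 active = percent inhibition above 40 after rounding to a whole number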;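 note: rat C6 glioma host cells with rolipram phosphodiesterase inhibitor present; the protocol text gives 20 µM as final concentration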
SKN-1 inh: suppressors of acrylamide-induced Pgst-4::GFP reporter in worms, primary screen, SKN-1 inhibitor project, whole organism, uHTS, GFP/RFP fluorescence ratio, strain VP596 | inhibition, % at 21.8 µM | actives 0.49% (n = 360,000) | C. elegans VP596 Pgst-4::GFP/RFP ratio, 24 h | AID 624304, 2012;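 active = interference check ratio from 0.5 to 1.5 plus GFP to RFP signal ratio inhibition reaching or exceeding a fixed threshold, cut at about 30% in these data, passing the limit was not always enough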
Rev-erbA mod: modulators of Rev-erb alpha DNA binding, primary screen, biochemical, FITC-DNA, fluorescence polarization, uHTS | Rev-erbα–FITC-DNA binding, 90 min | actives 0.79% (n = 370,000) | activity, % at 10 µM | Nuclear receptor subfamily 1 group D member 1 (Homo sapiens), P20393 | AID 1259318, 2017;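 active = activity above about 14%, limit read from the data; passing the limit was not always enough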
Target sequence (P20393 whole entry, looked up): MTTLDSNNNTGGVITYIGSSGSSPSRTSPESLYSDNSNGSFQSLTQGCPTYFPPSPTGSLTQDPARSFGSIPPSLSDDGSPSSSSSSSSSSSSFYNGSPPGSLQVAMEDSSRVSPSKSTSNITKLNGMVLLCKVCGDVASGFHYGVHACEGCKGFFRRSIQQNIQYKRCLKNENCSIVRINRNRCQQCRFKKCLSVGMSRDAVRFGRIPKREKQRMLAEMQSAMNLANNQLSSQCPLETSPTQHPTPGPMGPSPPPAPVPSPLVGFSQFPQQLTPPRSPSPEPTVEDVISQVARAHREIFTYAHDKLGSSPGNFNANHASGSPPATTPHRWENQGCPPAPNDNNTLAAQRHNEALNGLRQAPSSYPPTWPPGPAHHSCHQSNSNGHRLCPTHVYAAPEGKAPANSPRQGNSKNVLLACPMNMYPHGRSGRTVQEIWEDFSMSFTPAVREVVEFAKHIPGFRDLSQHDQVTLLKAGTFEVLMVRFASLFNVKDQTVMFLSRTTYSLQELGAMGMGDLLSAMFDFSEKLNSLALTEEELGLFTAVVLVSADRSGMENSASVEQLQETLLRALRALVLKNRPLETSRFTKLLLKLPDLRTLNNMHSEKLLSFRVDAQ
PG9 binder: binders of HIV-1 gp120 antibody PG9, primary screen, biochemical, TR-FRET; HIV-1 gp120 / PG9 antibody interaction; TR-FRET gp120-PG9 antibody binding; inhibition, % at 6.7 µM; actives 0.43% (n = 360,000); AID 624416, 2012; in the data active = inhibition above about 8.5%
RAM network inh: inhibitors of the yeast RAM network, primary screen, dse1pr::URA3 reporter, 5-FOA selection; S. cerevisiae dse1pr::URA3 reporter, 5-FOA growth OD615, 2 d; analog-sensitive cbk1-as2 kinase mutant strain; inhibition, % at 50 µM; actives 1.8% (n = 190,000); AID 868, 2007;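 active = inhibition above a set limit, 3 SD over mean compound inhibition, cut at about 8.4% in these data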;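 note: inhibition rescues growth on 5-FOA so higher OD means more RAM inhibition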
Rev-erbA confirm: modulators of Rev-erb alpha DNA binding, confirmation, biochemical, FITC-DNA, fluorescence polarization, single point; shares compounds with Rev-erbA mod; AID 1259319, 2017; actives 61% (n = 3,000); activation, % at 25 µM; 90 min;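 active = activation at or above a set limit, or at least 3 SD above the negative control mean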
RORg counter: modulation of RORgamma DNA binding, dose response, counter-screen for Rev-erb alpha modulator project, biochemical, fluorescence polarization, FITC-DNA; purified RORgamma protein-FITC-DNA binding; actives 8% (n = 910); IC50, µM; shares compounds with Rev-erbA mod;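 active = Compounds whose fitted half-maximal concentration for disrupting protein-DNA binding is below 10 micromolar; the record names Rev-erb in its text, so the target is in doubt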
Numbers stand for hits; n = inactive; x = no result shown. This is a sample that favours compounds with a hit; in the whole collection about 2.9% have one here.

SMILES	EP2 mod	PGE2 EP2 inh	SKN-1 inh	Rev-erbA mod	PG9 binder	RAM network inh	Rev-erbA confirm	others
COc1ccc(C(=O)Nc2nc(C)c(C(C)=O)s2)cc1S(=O)(=O)N1CCOCC1	x	x	n	57.9	n	x	143.8	RORg counter=n
CCc1nc2oc3ccccc3c(=O)c2cc1C(=O)OC	x	x	n	n	n	x	x
COc1ccc(Cl)cc1NC(=O)CSc1nnc(CNc2ccc(F)cc2)n1C	n	n	x	x	x	x	x
Cc1ccsc1C(=O)NNC(=O)c1cccc(S(=O)(=O)N2CCCC2)c1	x	x	n	18.0	n	x	n
O=C(Nc1ccccc1)c1cc2c(=O)c3ccccc3oc2nc1C(F)(F)F	n	n	n	46	n	n	34	RORg counter=n
Cc1ccc(-c2noc(CN(C(=O)CCCN3C(=O)c4ccccc4C3=O)C(C)C)n2)cc1	x	n	n	n	n	x	x
CCCCCCCCC[n+]1cccc2c3ccccc3ccc21	n	n	n	x	x	n	x
COc1ccc(NCc2ccc(O)c3ncccc23)c(OC)c1	n	n	x	x	x	x	x
CNC(=O)c1ccc2snnc2c1	n	n	n	n	n	n	x
FC(F)(F)c1cc(-c2cccs2)nc2cc(-c3ccccc3)nn12	n	n	n	33	n	n	n
CNC(=O)C[C@H]1CC[C@H]2[C@@H](COc3ccc(NC(=O)Nc4ccccc4)cc3C(=O)N2C)O1	x	x	x	27.7	x	x	14.0
CCOC(=O)C1=C(C)NC(=O)NC1c1ccc(OC)c(O)c1 (stereo not drawn)	n	n	x	x	x	x	x
Cc1oc2c(c1C(=O)O)C(=O)c1ccccc1C2=O	n	n	n	n	n	n	x
COc1ccc(Oc2c(Cl)cnn(CC(=O)C(c3ccccc3)c3ccccc3)c2=O)cc1	x	x	x	78	x	x	57	RORg counter=n
CCN1/C(=C/c2ccc3cc(C)ccc3[n+]2CC)Sc2cc(C)ccc21	n	80	n	29	n	n	51	RORg counter=n
COc1cc(NC(=O)c2cc(-c3cccnc3)nc3ccc(Br)cc23)cc(OC)c1	n	n	n	31	n	n	20
CCN(CC)c1ccc(-c2c(C#N)c(N)nc(OC)c2C#N)cc1	n	n	n	177.6	n	n	136.7	RORg counter=n
COc1ccc(Cn2c3ccc(OC)cc3c3nc4ccccc4nc32)cc1	n	n	n	25	n	n	23
CCOC(=O)c1nn(-c2ccccc2)c(=O)cc1SC1CCCCC1	n	n	n	28.6	n	n	25.7
CCOC(=O)Cn1c(=NC(=O)c2nc3ccccc3s2)sc2cc(S(N)(=O)=O)ccc21	n	n	n	48	n	10	29
Cc1cccc(NC(=O)c2ccc(N)cc2)n1	n	n	x	x	x	x	x
COc1ccc2nc(NC(=O)C3CCN(S(=O)(=O)c4cccc5nsnc45)CC3)sc2c1	n	n	n	n	n	n	x
N#Cc1cccc(NC(=O)COC(=O)c2ccccc2Sc2ccccc2C#N)c1	n	n	n	36.7	n	n	20.5
O=c1[nH]c2ccccc2nc1/C=C(\O)c1cccs1	n	n	n	43.1	n	n	21.8
Cc1cccc(-n2c(N)cc(=O)nc2SC(C)C(=O)Nc2cccc3ccccc23)c1 (stereo not drawn)	n	n	x	x	x	x	x
SMILES	EP2 mod	PGE2 EP2 inh	SKN-1 inh	Rev-erbA mod	PG9 binder	RAM network inh	Rev-erbA confirm	others
COc1ccc(C(C)=O)cc1COc1ccc(F)cc1	n	n	n	n	n	n	x
Cc1ccc2nc3c(cc2c1)CN(CC1CCCO1)C(=O)C(C)O3 (stereo not drawn)	n	x	x	x	x	x	x
CC(C)CNC(=O)N1c2ccccc2Sc2ccccc21	n	n	n	n	n	x	x
Nc1ccc2c(c1)OCCOCCOc1cc(N)ccc1OCCOCCOCCO2	n	n	x	x	x	x	x
COc1cccc(OC(=O)CSc2nc3sc4c(c3c(=O)n2C)CCCC4)c1	n	n	x	x	x	x	x
CCCc1cc(=O)[nH]c(SCC(=O)N2CCC(C)CC2)n1	x	x	n	x	x	x	x
NC(=O)N1CCCC1=O	n	n	x	x	x	x	x
CCC(CC)COC(=O)C1=C(C)NC(=O)NC1c1ccccc1Br (stereo not drawn)	x	x	n	17	n	x	n
Nc1ccc2c(O)cc(S(=O)(=O)O)cc2c1	x	x	n	n	n	x	x
O=C(CSc1nc2ccccc2nc1N1CCCCC1)N1CCN(C(c2ccccc2)c2ccc(Cl)cc2)CC1 (stereo not drawn)	x	x	x	19	x	x	21
CC(=O)c1c(C)[nH]c(C(=O)Nc2cc(S(=O)(=O)N3CCCCC3)ccc2C)c1C	x	x	n	16.8	n	x	n
Cc1oc2cc3oc(=O)c4c(c3cc2c1C)CCC4	n	n	n	49	n	n	44	RORg counter=n
O=c1oc(-c2ccncc2)nn1Cc1ccccc1F	n	n	x	x	x	x	x
COc1ccc(Cn2ccc3ccc(-c4ccc5ccn(C(=O)c6ccc(C)cc6)c5c4)cc32)cc1	x	x	x	37	x	x	45	RORg counter=n
O=C(Nc1nc(-c2cccs2)cs1)c1ccc(Cl)s1	n	n	n	n	n	n	x
CC(=O)NS(=O)(=O)c1ccc(Nc2ccc([N+](=O)[O-])c3nonc23)cc1	n	n	35	26	n	x	21
O=S(=O)(NCCc1csc(-c2cccnc2)n1)c1cccs1	n	n	n	23.9	n	n	n
CCOC(Cn1c(SCC(=O)Nc2cc(C)on2)nc2ccccc2c1=O)OCC	x	x	n	n	n	x	x
O=C1OC2(c3ccc(O)cc3Oc3cc(O)ccc32)c2ccccc21	x	x	x	690.8	x	x	596.4
